Data from PubChem BioAssay (NCATS).
“And” between values parts separate entries of the source, which are not always exact repeats. Identical values can stand only once. Records with an inconclusive call do not appear. The source made the active and inactive calls. Unless noted, calls follow the shape of the dose curve; as a rule, active = well fitted curve in the direction sought with a large enough effect; inconclusive = small, poorly fitted or top-dose-only effect, or another doubt; inactive = no such curve, though single readings can be large; an effect the other way counts as inactive or inconclusive.

Assays:
[1] = target: ATP-dependent 6-phosphofructokinase (Trypanosoma brucei brucei) (UniProt O15648); test: qHTS Assay to Find Inhibitors of T. brucei phosphofructokinase: hit validation (AID 492961);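 also: luminescence reports ADP formed as PFK phosphorylates fructose-6-phosphate with ATP; series mostly up to about 51 µM; % is scaled to controls: 0 for no effect and ±100 for the full control effect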
ATP-dependent 6-phosphofructokinase (Trypanosoma brucei brucei), sequence (O15648 whole entry, looked up): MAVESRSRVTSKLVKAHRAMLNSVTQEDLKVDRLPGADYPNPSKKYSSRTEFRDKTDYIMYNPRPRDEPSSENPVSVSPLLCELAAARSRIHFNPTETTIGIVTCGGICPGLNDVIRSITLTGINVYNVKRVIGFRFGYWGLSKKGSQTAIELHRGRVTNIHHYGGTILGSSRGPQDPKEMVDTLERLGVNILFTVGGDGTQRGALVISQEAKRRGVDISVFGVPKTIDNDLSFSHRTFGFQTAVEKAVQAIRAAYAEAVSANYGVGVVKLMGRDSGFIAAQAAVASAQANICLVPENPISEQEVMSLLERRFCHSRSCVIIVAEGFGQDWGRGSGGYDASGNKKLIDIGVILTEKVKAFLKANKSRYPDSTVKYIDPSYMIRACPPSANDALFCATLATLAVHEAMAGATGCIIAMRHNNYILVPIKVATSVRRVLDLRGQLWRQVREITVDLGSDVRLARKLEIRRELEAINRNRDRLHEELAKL
How it was run: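 Measures ADP output of PFK (1.25 nM) at 0.1 mM ATP, 0.5 mM F6P, pH 8.0 TEA buffer with 5 mM MgCl2. No-enzyme wells define full inhibition; uninhibited enzyme wells define zero.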

[2] = target: Ubiquitin carboxyl-terminal hydrolase 1 (Homo sapiens) (UniProt O94782); test: Inhibitors of USP1/UAF1: Pilot qHTS (AID 504865); also: nearly all actives have a fitted effect of over 35% in size; also: potency is read from the fitted curve at half-maximal effect
Ubiquitin carboxyl-terminal hydrolase 1 (Homo sapiens), sequence (O94782 whole entry, looked up): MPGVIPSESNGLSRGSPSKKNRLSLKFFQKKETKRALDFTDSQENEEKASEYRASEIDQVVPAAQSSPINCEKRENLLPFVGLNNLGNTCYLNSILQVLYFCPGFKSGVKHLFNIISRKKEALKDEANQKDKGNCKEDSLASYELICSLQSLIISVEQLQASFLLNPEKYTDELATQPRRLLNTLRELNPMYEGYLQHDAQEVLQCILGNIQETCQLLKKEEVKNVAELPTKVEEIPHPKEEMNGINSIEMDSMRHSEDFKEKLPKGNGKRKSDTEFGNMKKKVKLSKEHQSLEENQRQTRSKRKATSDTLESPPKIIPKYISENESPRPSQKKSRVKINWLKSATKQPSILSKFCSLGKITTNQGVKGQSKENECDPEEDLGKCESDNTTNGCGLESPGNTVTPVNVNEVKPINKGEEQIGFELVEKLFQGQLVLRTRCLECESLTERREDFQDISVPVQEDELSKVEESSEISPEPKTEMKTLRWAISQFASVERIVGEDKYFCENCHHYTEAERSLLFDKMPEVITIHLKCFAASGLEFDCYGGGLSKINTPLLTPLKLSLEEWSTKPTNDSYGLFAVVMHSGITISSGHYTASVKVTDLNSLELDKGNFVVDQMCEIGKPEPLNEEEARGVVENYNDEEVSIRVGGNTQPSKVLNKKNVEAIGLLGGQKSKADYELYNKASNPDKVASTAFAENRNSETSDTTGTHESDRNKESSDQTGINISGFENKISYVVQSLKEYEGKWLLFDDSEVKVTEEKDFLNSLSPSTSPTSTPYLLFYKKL
How it was run: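 USP1/UAF1 complex (1nM) preincubated with compound 15 min at room temperature, then Ub-Rho substrate (150nM final) added. Fluorescence read kinetically at 480/540 nm, 6 reads every 60 seconds. Buffer: 50mM HEPES pH 7.8, 0.5mM EDTA, 0.1 mg/ml BSA, 1mM TCEP, 0.01% Tween-20.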

[3] = target: Estrogen receptor (Homo sapiens) (UniProt P03372); test: qHTS assay for small molecule antagonists of estrogen receptor alpha signaling (AID 588513; active = well fitted curve in the direction sought with a large enough effect in the signal ratio, with a control signal flat, not every such curve was filed as active; the % refers to the signal ratio; also: % is scaled to controls: 0 for no effect and ±100 for the full control effect)
How it was run: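 ER-alpha-UAS-bla GripTite HEK 293 cells in medium with 2% charcoal/dextran-treated FBS were preincubated 4 h at 37 C, dosed with compound (1:2 titration), stimulated with 0.5nM 17-beta-estradiol for 18 h, then read by CCF4 beta-lactamase fluorescence.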

[4] = target: Estrogen receptor (Homo sapiens) (UniProt P03372); test: qHTS assay for small molecule agonists of estrogen receptor alpha signaling (AID 588514; calls by dose curve;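 also: 0% = vehicle only and 100% = reference agonist; nearly all actives have a fitted effect of over 70% in size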)
How it was run: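 EC50 and efficacy came from Hill fits of beta-lactamase reporter signal (CCF4 dye, 2 h at room temperature) scaled between DMSO and 20 nM 17-beta-estradiol. Agonist mode: HEK293 ER-alpha-UAS-bla cells in charcoal/dextran-stripped serum medium, 18 h compound exposure at 37 C.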

[5] = Validation screen for small molecules that induce genotoxicity in human embryonic kidney (HEK293T) cells expressing luciferase-tagged ELG1 (AID 493106); also: potency is read from the fitted curve at half-maximal effect
How it was run: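 ELG1-luciferase reporter readout (ONE-Glo, 30 min, room temperature) after 16 hr compound treatment at 37 °C of HEK293T cells at 2,000 per well. Rising luminescence flags genotoxic stress.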

[6] = target: Thyrotropin-releasing hormone receptor (Homo sapiens) (UniProt P34981); test: qHTS for Small Molecule Agonists and Allosteric Enhancers of Human TRH Receptor: Validation Screen for Agonists (AID 493127;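 active = calcium activation more than 3 SD above the typical response in the agonist read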;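 also: intracellular calcium rise by fluo-8 fluorescence before TRH EC20 addition; 0% is about no effect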); details: TRH receptor agonist cell assay; at 2 µM; stronger effect = higher value
How it was run: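 Compound-evoked intracellular calcium release in fluo-8-loaded TRHR cells, read kinetically on FDSS (Ex 480/Em 530, 1 s/cycle) after 23 nL pintool transfer. Agonist phase preceded 10 nM TRH EC20 addition.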

[7] = qHTS for Inhibitors of Cell Surface uPA Generation: Validation Assay (AID 493164);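 also: RAW 264.7 macrophage cells exposed to compound for 18 h; 0% is about no effect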
How it was run: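 ATP-Lite luminescence read-out: ATP remains high when uPA activity-dependent LF translocation into the cytoplasm is blocked. RAW 264.7 cells, 18 h compound exposure at 37 C; 7-point titration, 2.45 nM to 38.3 uM final.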

[8] = target: Galactokinase (Homo sapiens) (UniProt P51570); test: qHTS Validation Assay for Inhibitors of Human Galactokinase (GALK) (AID 493189); also: 0% is about no effect
Galactokinase (Homo sapiens), sequence (P51570 whole entry, looked up): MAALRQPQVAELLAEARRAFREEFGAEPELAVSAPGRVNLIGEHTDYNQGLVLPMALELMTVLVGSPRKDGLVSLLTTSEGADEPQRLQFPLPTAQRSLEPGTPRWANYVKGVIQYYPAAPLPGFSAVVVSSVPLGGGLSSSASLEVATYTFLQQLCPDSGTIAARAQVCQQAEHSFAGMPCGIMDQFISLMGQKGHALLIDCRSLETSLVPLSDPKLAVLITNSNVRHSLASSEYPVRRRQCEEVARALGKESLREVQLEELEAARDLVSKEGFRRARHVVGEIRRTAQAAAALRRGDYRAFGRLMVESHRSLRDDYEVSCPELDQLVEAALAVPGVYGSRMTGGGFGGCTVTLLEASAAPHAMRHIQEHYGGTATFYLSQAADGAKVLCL
How it was run: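 GALK (5 nM) with 35 uM ATP and 100 uM galactose in HEPES pH8.0, MgCl2, NaCl, DTT, BSA; 1 h at room temperature. Residual ATP read by Kinase-Glo Plus luminescence after 10 min.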

[9] = Validation screen for small molecules that induce DNA re-replication in SW480 colon adenocarcinoma cells (AID 504364); also: 0% is about no effect
How it was run: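 Image-based DNA content read-out: Hoechst stain 40 min, total nuclear fluorescence intensity (ex 405 nm, em 500-530 nm) after 48 h compound exposure of 250 SW480 cells/well at 37 C, 5% CO2, versus DMSO vehicle.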

[10] = target: Phosphoglycerate kinase, glycosomal (Trypanosoma brucei brucei) (UniProt P07378); test: qHTS Validation Assay to Find Inhibitors of Phosphoglycerate Kinase (AID 504547);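 also: control wells lack PGK and mark full inhibition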
How it was run: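 Luminescence end-point (Kinase-Glo Plus, 10 min) after a 60 min room-temperature coupled reaction. GAPDH at 100nM final supplies 1,3-BPG to PGK. Buffer: 100mM TEA pH 7.6, 5mM MgCl2, 0.01% Tween-20. Wells lacking PGK served as controls.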

[11] = target: DNA dC->dU-editing enzyme APOBEC-3G (Homo sapiens) (UniProt Q9HC16); test: qHTS for inhibitors of Vif-A3G interactions: Validation (AID 588379); also: 0% is about no effect
DNA dC->dU-editing enzyme APOBEC-3G (Homo sapiens), sequence (Q9HC16 whole entry, looked up): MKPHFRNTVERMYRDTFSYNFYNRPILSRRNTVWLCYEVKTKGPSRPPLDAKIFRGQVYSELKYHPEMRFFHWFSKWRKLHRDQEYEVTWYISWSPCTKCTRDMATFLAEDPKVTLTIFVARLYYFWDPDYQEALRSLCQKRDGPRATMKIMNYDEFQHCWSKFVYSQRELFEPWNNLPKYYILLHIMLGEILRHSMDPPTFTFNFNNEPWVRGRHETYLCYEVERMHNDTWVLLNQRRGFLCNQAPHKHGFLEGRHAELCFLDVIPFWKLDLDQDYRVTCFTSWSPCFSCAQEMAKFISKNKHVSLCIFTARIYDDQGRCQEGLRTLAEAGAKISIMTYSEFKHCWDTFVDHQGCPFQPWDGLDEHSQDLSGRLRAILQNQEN
How it was run: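 Yellow fluorescence (Ex 488, Em 500-530) of Vif-coexpressing HeLa A3G-eYFP cells, scanned by Acumen cytometer, reports blocked A3G degradation. Cells plated at 700/well overnight at 37 deg C before compound addition, then a further overnight compound incubation at 37 deg C.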

[12] = target: ATPase family AAA domain-containing protein 5 (Homo sapiens) (UniProt Q96QE3); test: Validation screen for small molecules that inhibit ELG1-dependent DNA repair in human embryonic kidney (HEK293T) cells expressing luciferase-tagged ELG1 (AID 493107);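 also: series mostly up to about 46 µM; % is scaled to controls: 0 for no effect and ±100 for the full control effect; inhibitors lower the ELG1-luciferase luminescence signal; nearly all actives have a fitted effect of over 70% in size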
ATPase family AAA domain-containing protein 5 (Homo sapiens), sequence (Q96QE3 whole entry, looked up, the tested form may be a part): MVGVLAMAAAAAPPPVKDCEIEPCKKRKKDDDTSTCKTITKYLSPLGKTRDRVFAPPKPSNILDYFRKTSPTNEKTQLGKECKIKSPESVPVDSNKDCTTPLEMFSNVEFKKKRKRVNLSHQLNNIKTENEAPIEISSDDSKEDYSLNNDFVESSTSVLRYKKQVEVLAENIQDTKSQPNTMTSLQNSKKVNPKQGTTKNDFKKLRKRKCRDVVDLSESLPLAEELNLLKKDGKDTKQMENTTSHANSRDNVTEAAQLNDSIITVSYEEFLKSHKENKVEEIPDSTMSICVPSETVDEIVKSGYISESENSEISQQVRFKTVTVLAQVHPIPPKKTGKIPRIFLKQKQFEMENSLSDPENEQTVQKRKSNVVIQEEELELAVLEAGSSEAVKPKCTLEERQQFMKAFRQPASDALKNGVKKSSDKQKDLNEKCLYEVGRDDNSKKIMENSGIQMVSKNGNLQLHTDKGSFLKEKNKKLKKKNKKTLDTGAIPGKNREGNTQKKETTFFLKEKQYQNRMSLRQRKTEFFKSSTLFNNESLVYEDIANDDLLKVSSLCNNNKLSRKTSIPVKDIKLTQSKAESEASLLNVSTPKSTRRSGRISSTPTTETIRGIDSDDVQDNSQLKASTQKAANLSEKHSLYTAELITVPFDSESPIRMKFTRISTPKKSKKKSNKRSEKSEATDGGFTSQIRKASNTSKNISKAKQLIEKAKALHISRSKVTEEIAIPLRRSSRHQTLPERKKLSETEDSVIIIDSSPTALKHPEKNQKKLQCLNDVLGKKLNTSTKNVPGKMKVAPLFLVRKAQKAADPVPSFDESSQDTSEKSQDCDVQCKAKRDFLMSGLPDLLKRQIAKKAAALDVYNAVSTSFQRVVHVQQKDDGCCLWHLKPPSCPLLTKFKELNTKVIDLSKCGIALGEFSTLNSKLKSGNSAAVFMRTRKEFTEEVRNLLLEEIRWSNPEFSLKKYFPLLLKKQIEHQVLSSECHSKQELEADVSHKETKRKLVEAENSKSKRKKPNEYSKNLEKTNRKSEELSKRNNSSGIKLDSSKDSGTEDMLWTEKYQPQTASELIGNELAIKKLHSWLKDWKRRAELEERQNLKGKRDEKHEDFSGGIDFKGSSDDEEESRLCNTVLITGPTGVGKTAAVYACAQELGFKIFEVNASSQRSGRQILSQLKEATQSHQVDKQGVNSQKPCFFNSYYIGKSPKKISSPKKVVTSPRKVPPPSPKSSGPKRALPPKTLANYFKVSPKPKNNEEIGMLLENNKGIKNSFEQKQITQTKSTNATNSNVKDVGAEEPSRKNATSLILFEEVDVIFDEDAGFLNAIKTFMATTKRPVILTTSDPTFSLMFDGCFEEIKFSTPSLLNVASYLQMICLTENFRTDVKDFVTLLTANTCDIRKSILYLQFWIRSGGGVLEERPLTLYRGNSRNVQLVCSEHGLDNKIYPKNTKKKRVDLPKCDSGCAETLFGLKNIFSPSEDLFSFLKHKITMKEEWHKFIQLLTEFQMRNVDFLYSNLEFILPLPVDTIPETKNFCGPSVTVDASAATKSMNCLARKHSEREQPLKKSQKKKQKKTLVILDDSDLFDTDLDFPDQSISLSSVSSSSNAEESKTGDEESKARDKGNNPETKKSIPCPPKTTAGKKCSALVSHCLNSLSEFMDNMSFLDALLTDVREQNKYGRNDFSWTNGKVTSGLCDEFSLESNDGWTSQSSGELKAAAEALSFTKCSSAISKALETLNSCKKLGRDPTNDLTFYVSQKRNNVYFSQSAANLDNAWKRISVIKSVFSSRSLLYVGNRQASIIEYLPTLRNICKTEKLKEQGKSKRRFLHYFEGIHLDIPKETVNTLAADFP
How it was run: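 Luciferase read-out, ONE-Glo, 30 min at room temperature, follows 16 h co-exposure at 37 C of compound and the DNA-damaging agent 5-fluorouridine. Cells: HEK293T with ELG1-luciferase fusion, 2,000 per well, DMSO as vehicle.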

[13] = Nrf2 qHTS screen for inhibitors: Validation (AID 493153; active = well fitted inhibition curve with a large enough effect in the main read-out, with a control signal flat, not every such curve was filed as active); details: Potency: luciferase luminescence; viability change: measured here: cytotoxicity max response
How it was run: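 Concentration-response on A549 ARE_Fluc reporter cells exposed 18-24 h at 37 C, 5% CO2. Cytotoxicity read first by CellTiter-Fluor fluorescence (Ex 405/Em 525), then Nrf2 inhibition by BugLite luminescence after 15 min.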

[14] = target: phosphoglycerate mutase (Leishmania major) (UniProt Q4Q090); test: qHTS Validation Assay to Find Inhibitors of Phosphoglycerate Mutase (AID 504548); also: series mostly up to about 58 µM; % is scaled to controls: 0 for no effect and ±100 for the full control effect
How it was run: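 Lm PGAM at 1.25 nM final with substrate in 100 mM TEA pH 7.6, 5 mM MgCl2, 0.01% Tween-20; 45 min at room temperature. Kinase-GloPlus added, 10 min, end-point luminescence read.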

[15] = target: Peptidyl-prolyl cis-trans isomerase NIMA-interacting 1 (Homo sapiens) (UniProt Q13526); test: qHTS Validation Assay to Find Inhibitors of Pin1 (AID 504536; active = well fitted inhibition curve with a large enough effect in the polarisation, with a control signal flat, not every such curve was filed as active; the % refers to the polarisation;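 also: 0% = full Pin1 enzyme wells and -100% = no-enzyme wells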)
Peptidyl-prolyl cis-trans isomerase NIMA-interacting 1 (Homo sapiens), sequence (Q13526 whole entry, looked up): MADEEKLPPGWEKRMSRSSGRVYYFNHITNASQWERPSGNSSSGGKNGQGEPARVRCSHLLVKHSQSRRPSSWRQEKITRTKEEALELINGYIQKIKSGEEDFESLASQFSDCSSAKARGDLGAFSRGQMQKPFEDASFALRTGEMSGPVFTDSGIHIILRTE
How it was run: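 Fluorescence polarization competition: compounds (titration) displace HiFluor-488-labeled Pin1-1b peptide from Pin1 (0.3 uM final) in pH 7.5 HEPES buffer with DTT, 10 min at room temperature; %Activity normalized to no-enzyme wells, curves fitted.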

[16] = qHTS for Inhibitors of ATXN expression: Validation of Cytotoxic Assay (AID 588349); also: potency is read from the fitted curve at half-maximal effect
How it was run: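 Cytotoxicity counter-screen: ATP-based luminescent viability (CellTiter Glo) after 72 hr exposure of HEK293 cells to a compound titration at 37 degrees C.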

[17] = qHTS for Inhibitors of ATXN expression: Validation (AID 588378); also: series mostly up to about 57 µM; % is scaled to controls: 0 for no effect and ±100 for the full control effect; nearly all actives have a fitted effect of over 75% in size
How it was run: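 Luminescence from an ATXN2-FFLuc reporter in HEK293 cells served as read-out after 24 h compound treatment at 37 degrees C; CellTiter-Fluor fluorescence was recorded first to assess viability.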

[18] = target: Androgen receptor (Homo sapiens) (UniProt P10275); test: qHTS assay for small molecule agonists of androgen receptor signaling (AID 588515; active = well fitted curve in the direction sought with a large enough effect in the signal ratio, with a control signal flat; the % refers to the signal ratio; also: % is scaled to controls: 0 for no effect and ±100 for the full control effect); details: AR-UAS-bla HEK293, beta-lactamase ratio, agonist 16 h; stronger effect = higher value
Androgen receptor (Homo sapiens), sequence (P10275 whole entry, looked up): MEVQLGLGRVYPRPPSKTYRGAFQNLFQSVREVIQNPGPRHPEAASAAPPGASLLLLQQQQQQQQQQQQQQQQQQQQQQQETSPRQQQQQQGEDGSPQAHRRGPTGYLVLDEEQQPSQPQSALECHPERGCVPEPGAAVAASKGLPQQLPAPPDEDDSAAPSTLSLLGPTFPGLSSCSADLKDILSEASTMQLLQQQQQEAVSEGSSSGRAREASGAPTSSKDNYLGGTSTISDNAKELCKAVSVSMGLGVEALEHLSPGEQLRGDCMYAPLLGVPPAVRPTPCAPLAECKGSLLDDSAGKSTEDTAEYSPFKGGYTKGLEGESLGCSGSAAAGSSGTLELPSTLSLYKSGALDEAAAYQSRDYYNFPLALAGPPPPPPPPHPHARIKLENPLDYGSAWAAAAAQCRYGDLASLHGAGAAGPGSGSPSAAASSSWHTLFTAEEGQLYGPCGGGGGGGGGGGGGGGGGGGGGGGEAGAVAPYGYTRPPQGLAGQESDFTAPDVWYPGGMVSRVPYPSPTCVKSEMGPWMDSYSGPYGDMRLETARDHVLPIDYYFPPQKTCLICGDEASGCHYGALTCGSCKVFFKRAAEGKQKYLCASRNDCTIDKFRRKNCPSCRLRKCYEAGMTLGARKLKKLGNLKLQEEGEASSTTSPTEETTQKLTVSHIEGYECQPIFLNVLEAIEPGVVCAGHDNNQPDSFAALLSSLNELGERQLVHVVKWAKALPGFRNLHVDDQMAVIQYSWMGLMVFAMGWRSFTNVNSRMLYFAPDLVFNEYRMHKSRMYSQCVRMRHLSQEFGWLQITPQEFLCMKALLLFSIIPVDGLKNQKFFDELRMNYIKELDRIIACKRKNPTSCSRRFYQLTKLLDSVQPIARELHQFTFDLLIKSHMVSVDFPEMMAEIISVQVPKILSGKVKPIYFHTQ
How it was run: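 Stimulation of an AR-responsive β-lactamase reporter in GripTite HEK293 cells was measured after 16 h compound exposure at 37 °C, via CCF4 fluorescence after 2 h RT. EC50 from Hill fits, normalized to R1881 at 30 nM.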

CC(O)CN(CCN(CC(C)O)CC(C)O)CC(C)O (centres undefined)
inactive: Potency [1] | Potency [2]

Oc1cccc(O)c1
inactive: Potency [1] | Potency [2] | outcome [3]

CCCCC(CC)COC(=O)c1ccccc1O (centres undefined)
inactive: Potency [1] | Potency [2] | outcome [3] | outcome [4]

Oc1ccc(C(O)CNCCCCCCNCC(O)c2ccc(O)c(O)c2)cc1O (centres undefined)
inactive: Potency [2]

COc1ccccc1O
inactive: Potency [1] | Potency [2] | outcome [3] | outcome [4]

CCN(CC)CCCC(C)Nc1c2ccc(Cl)cc2nc2ccc(OC)cc12 (centres undefined)
inactive: activation [6] -2.88% | outcome [7] | outcome [8] | outcome [9] | outcome [10]
active: Potency [5] 2.59 µM | Potency [2] 56.2 µM and 79.4 µM

O=C(O)CN1C(=O)c2cccc3cccc(c23)C1=O
inactive: Potency [1] | outcome [11]

[Cl][In]([Cl])[Cl]
inactive: Potency [1] | outcome [3] | outcome [4]

CC1(C)CO[C@@H](CC(=O)O)CN1
inactive: Potency [1] | Potency [2]

CN(C)CCCN1c2ccccc2CCc2ccccc21
-5.46%: viability change [13]
inactive: Potency [5] | outcome [12] | activation [6] 2.19% | Potency [13] | outcome [7] | outcome [10] | outcome [14]

CCN(CC)CCNC(=O)c1cc(Cl)c(N)cc1OC
inactive: Potency [5] | outcome [12] | activation [6] 1.31% | Potency [13] | outcome [7] | outcome [8] | outcome [9] | outcome [15] | outcome [10] | outcome [14] | Potency [16] | Potency [17]
-1.22%: viability change [13]

COC(=O)C1=C(C)NC(C)=C(C(=O)OC)C1c1ccccc1[N+](=O)[O-]
inactive: activation [6] 0.938% | outcome [7] | outcome [8] | outcome [9] | outcome [15] | outcome [10] | outcome [14] | outcome [11] | outcome [3]

CN(C)CCC=C1c2ccccc2CCc2ccccc21
inactive: Potency [5] | outcome [12] | activation [6] 1.31% | Potency [13] | outcome [7] | outcome [8] | outcome [9] | outcome [15] | outcome [10] | outcome [14] | outcome [4]
9.1%: viability change [13]

CCN(CC)CCOC(=O)C1(C2CCCCC2)CCCCC1
-2.64%: viability change [13]
inactive: Potency [5] | outcome [12] | activation [6] -6.69% | Potency [13] | outcome [7] | outcome [8] | outcome [9] | outcome [15] | outcome [10] | outcome [14] | Potency [2]

Cc1ccc(C(C)C)cc2c(C)ccc1-2
inactive: Potency [1] | Potency [2]

CC(COc1ccccc1)NC(C)C(O)c1ccc(O)cc1 (centres undefined)
inactive: Potency [2]

CNCCC(Oc1ccc(C(F)(F)F)cc1)c1ccccc1 (centres undefined)
inactive: Potency [5] | outcome [12] | activation [6] 22.8% | Potency [13] | outcome [7] | outcome [8] | outcome [9] | outcome [15] | outcome [10] | outcome [14] | Potency [2]
3.02%: viability change [13]

CN(C)CCCN1c2ccccc2Sc2ccc(Cl)cc21
inactive: Potency [5] | activation [6] 11.5% | Potency [13] | outcome [7] | outcome [8] | outcome [15] | outcome [10] | outcome [14]
4.06%: viability change [13]

CSc1ccc2c(c1)N(CCC1CCCCN1C)c1ccccc1S2 (centres undefined)
active: Potency [16] 25.1 µM
inactive: Potency [5] | outcome [12] | outcome [7] | outcome [8] | outcome [9] | outcome [15] | outcome [10] | outcome [14]

Cc1cccc(Nc2cc(Cl)nc(SCC(=O)O)n2)c1C
inactive: outcome [11] | outcome [3] | outcome [4] | activation [18] 4.07%

O=c1cc(CO)occ1O
inactive: Potency [2] | outcome [11]

OC[C@H]1O[C@@H](O[C@@H]2[C@@H](CO)O[C@](O)(CO)[C@H]2O)[C@H](O)[C@@H](O)[C@H]1O
inactive: outcome [11]

CCOC(=O)c1ccc(O)cc1
inactive: Potency [1] | Potency [2] | outcome [3]

c1ccc(CN(CC2=NCCN2)c2ccccc2)cc1
inactive: Potency [1] | Potency [2] | outcome [11]

CCC(=O)c1ccc(O)cc1
inactive: Potency [2]

NCCNCCNCCNCCN
inactive: Potency [1] | Potency [2] | activation [18] 15.1% and -3.31%

CC(CN(C)C)CN1c2ccccc2CCc2ccccc21 (centres undefined)
inactive: Potency [5] | outcome [12] | activation [6] 6.88% | outcome [7] | outcome [8] | outcome [9] | outcome [15] | outcome [10] | outcome [14]

Nc1ccc(S(=O)(=O)Nc2nccs2)cc1
inactive: Potency [2] | outcome [3] | outcome [4]

CNCC(O)c1ccc(O)c(O)c1 (centres undefined)
inactive: Potency [5] | outcome [12] | activation [6] 0.938% | Potency [13] | outcome [7] | outcome [8] | outcome [9] | outcome [15] | outcome [10] | outcome [14] | Potency [2] | Potency [17]
1.42%: viability change [13]

CC(O)COc1ccccc1 (centres undefined)
inactive: Potency [1] | Potency [2] | activation [18] 4.06%

CC12CCC(CC1)C(C)(C)O2
inactive: Potency [1] | Potency [2] | outcome [3] | outcome [4]
